Experimental findings from PubChem BioAssay (NCATS) are described below.

For assay [1], the target named is Cytochrome P450 3A7 (Homo sapiens) (UniProt P24462). Description: Cytochrome P450 family 3 subfamily A member 7 (CYP3A7) small molecule antagonists: luciferase biochemical qHTS assay (AID 1963596). Also: nearly all actives have a fitted effect of over 40% in size. A digest of the protocol:
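Recombinant CYP3A7 P450-Glo luminescent assay: enzyme-proluciferin substrate mix preincubated with compound 10 min at room temperature, reaction started with NADPH regeneration system for 1 h. Luciferin detected by luminescence; ketoconazole as positive control.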
For orientation: Quantitative high-throughput screening tests each substance at several concentrations.

Assay [2] can be described thus: Viability qHTS for spleen associated tyrosine kinase inhibitor (SYKi) naive MV4-11 cells (AID 1963823). Also: nearly all actives have a fitted effect of over 40% in size. A digest of the protocol: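 Compounds were dispensed acoustically onto plates, MV4-11 cells (SYKi-naive) added at 500 per well, and plates incubated 72 hr at 37 C. CellTiter-Glo was added and luminescence measured after 10 min.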
The nature of assay [3]: Viability qHTS for spleen associated tyrosine kinase inhibitor (SYKi) drug resistant MV4-11 cells (AID 1963824). Also: nearly all actives have a fitted effect of over 35% in size. A digest of the protocol:
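SYK inhibitor-resistant MV4-11 AML cells, 500 per well, added to predispensed compounds and incubated 72 hr at 37 C, 5% CO2. Viability measured by CellTiter-Glo luminescence after 10 min at room temperature.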

The nature of assay [4]: Quantitative highthroughput screen to assess conditional lethalithy of NOMO1 cells grown in RPMI1640 with untreated serum (RPMI+s) (AID 1963876). Also: nearly all actives have a fitted effect of over 35% in size.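 As to Viability: 100% = DMSO wells and 0% = empty wells without cells.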 The essentials: (§1)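 Each medium arm—HPLM with 10% dialyzed FBS, or RPMI1640 with 5 mM glucose and 10% untreated or dialyzed FBS—was screened against an 11-point, 3-fold compound titration for 48 h at 37 °C, with CellTiter-Glo luminescence as endpoint.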

Assay [5] in a line: Quantitative highthroughput screen to assess conditional lethalithy of NOMO1 cells grown in RPMI1640 with dialyzed fetal bovine serum (RPMI+ds) (AID 1963877). Also: nearly all actives have a fitted effect of over 30% in size.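 As to Viability: series mostly up to about 46 µM; 100% = DMSO control wells and 0% = empty wells.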 The essentials: as §1
Assay [6] is described as follows: Quantitative highthroughput screen to assess conditional lethalithy of P12 Ichikawa cells grown in Human Plasma-Like Medium with dialyzed fetal bovine serum (HPLM+ds) (AID 1963879). Also: nearly all actives have a fitted effect of over 35% in size. As to Viability: series mostly up to about 46 µM. The settings on record: Potency: viability. A digest of the protocol:
as §1

Assay [7] can be described thus: Quantitative highthroughput screen to assess conditional lethalithy of P12 Ichikawa cells grown in RPMI1640 with dialyzed fetal bovine serum (RPMI+ds) (AID 1963880). Also: nearly all actives have a fitted effect of over 35% in size.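 As to Viability: 100% = DMSO wells and 0% = empty wells on each plate.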 To be noted: Potency: P12-Ichikawa viability. The essentials:
as §1

Assay [8] can be described thus: Quantitative highthroughput screen to assess conditional lethalithy of P12 Ichikawa cells grown in RPMI1640 with untreated serum (RPMI+s) (AID 1963881). Also: nearly all actives have a fitted effect of over 35% in size.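 As to Viability: series mostly up to about 46 µM; 100% = DMSO wells and 0% = empty wells without cells.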 To be noted: Potency: viability. A digest of the protocol: as §1
Assay [9] can be described thus: Quantitative highthroughput screen to assess conditional lethalithy of SEM cells grown in Human Plasma-Like Medium with dialyzed fetal bovine serum (HPLM+ds) (AID 1963882). Also: nearly all actives have a fitted effect of over 35% in size. As to Viability: series mostly up to about 46 µM. A digest of the protocol: as §1
Assay [10] in a line: Quantitative highthroughput screen to assess conditional lethalithy of SEM cells grown in RPMI1640 with unreated serum (RPMI+s) (AID 1963883). Also: nearly all actives have a fitted effect of over 35% in size.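 As to Viability: 100% = DMSO wells and 0% = empty wells without cells.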 A digest of the protocol: as §1
A short description of assay [11]: Quantitative highthroughput screen to assess conditional lethalithy of SEM cells grown in RPMI1640 with dialyzed fetal bovine serum (RPMI+ds) (AID 1963884). Also: nearly all actives have a fitted effect of over 35% in size.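 As to Viability: series mostly up to about 46 µM; 100% = DMSO control wells and 0% = empty wells without cells.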 The essentials: as §1
Assay [12] in a line: Cellular viability qHTS for adrenocortical cancer (ACC) cell line SW-13 (AID 1963989). Also: nearly all actives have a fitted effect of over 65% in size.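 As to activity (max response): cells grown in serum-free medium with ITS supplement; % is scaled to controls: 0 for no effect and ±100 for the full control effect.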 The settings on record: SW-13 ACC cells viability, CellTiter-Glo, 48 h; activity (max response): hits give low values. The essentials:
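Compound titrations (up to 46 uM final, in DMSO) were applied to SW-13 cells for 48 h at 37C/5% CO2. Reading used CellTiter-Glo after 20 min at room temperature; fitted curves yielded IC50 and efficacy.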

A short description of assay [13]: Cellular viability qHTS for adrenocortical cancer (ACC) cell line NCI-H295R (AID 1963990). Also: nearly all actives have a fitted effect of over 60% in size. The essentials: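 Readout: CellTiter-Glo luminescence, 20 min RT. Exposure: 48 h, 37C/5% CO2. Cells: NCI-H295R, ITS-DMEM serum-free. Range: up to 46 uM. Analysis: 4PL fit, IC50 plus efficacy.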
Assay [14] in a line: Quantitative highthroughput screen to assess conditional lethalithy of NOMO1 cells grown in Human Plasma-Like Medium with dialyzed fetal bovine serum (HPLM+ds) (AID 1963878). Also: nearly all actives have a fitted effect of over 35% in size.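 As to Viability: 100% = DMSO wells and 0% = empty wells on each plate.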 A digest of the protocol: as §1

Several values for one entry are separate records, joined by “and”; a condition that tells them apart may be missing. Equal entries are not always repeated. Records with an inconclusive call do not appear. Values without a mark were called inactive. Activity calls are given as the source filed them. Calls follow the shape of the dose curve; as a rule, active = well fitted curve in the direction sought with a large enough effect; inconclusive = small, poorly fitted or top-dose-only effect, or another doubt; inactive = no such curve, though single readings can be large; an effect the other way counts as inactive or inconclusive.
Potency is read from the fitted curve at half-maximal effect.

Sequence of Cytochrome P450 3A7 (Homo sapiens) (P24462 whole entry, looked up): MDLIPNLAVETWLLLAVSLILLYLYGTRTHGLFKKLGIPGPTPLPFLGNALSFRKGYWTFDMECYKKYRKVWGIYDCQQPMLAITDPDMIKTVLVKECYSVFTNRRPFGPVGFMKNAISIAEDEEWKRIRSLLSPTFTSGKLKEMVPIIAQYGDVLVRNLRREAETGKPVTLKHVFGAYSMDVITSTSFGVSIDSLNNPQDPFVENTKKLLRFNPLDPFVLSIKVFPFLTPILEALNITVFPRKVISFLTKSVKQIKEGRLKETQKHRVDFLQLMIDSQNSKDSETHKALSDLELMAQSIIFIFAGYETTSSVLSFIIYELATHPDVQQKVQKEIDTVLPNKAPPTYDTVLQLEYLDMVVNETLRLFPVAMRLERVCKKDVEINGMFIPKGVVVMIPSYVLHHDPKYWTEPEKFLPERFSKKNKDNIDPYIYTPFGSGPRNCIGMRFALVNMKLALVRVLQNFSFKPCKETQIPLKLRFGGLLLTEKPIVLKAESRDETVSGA

Consider `NC1=N[C@H]2[C@H](CS[C@H]2CCCCC(=O)O)N1`, for which the Potency result in [1], in assay [2], in assay [3], in assay [4], in assay [5] and in [6] was “inactive” each time. The Potency entry in [7], in assay [8], in assay [9], in assay [10] and in assay [11] was “inactive” each time. In addition, the activity (max response) in assay [12] is 13%.
With `C=CCn1c(=O)c2cnc(Nc3ccc(N4CCN(C)CC4)cc3)nc2n1-c1cccc(C(C)(C)O)n1`, the Potency in [1] was 10 µM (active); in assay [2] it was 525 nM (active); in [3] it was 259 nM (active) and 372 nM (active); in assay [4], 1.05 µM (active); in [5], 0.418 µM (active); in assay [6], 1.05 µM (active). The Potency in assay [8] was 2.64 µM (active); in [9] it was 0.235 µM (active); in assay [10], 0.418 µM (active); in assay [11], 0.148 µM (active); in assay [12], 3.55 µM (active); in assay [13] it was 1 µM (active).
As to `COC(=O)Nc1nc2ccc(C(=O)c3ccccc3)cc2[nH]1`, the Potency entry in assay [1] is “inactive”. For the same compound, the Potency was 332 nM (active) in assay [2]; 596 nM (active) and 372 nM (active) in assay [3]; 3.32 µM (active) in assay [4]; 1.05 µM (active) in assay [6]; 1.87 µM (active) in assay [7]; 0.332 µM (active) in assay [8]. Besides, the Potency in assay [12] was 130 nM (active) and 316 nM (active); in [13], 103 nM (active) and 141 nM (active).
For `Cc1ccc(C(=O)Nc2ccc(S(=O)(=O)O)c3cc(S(=O)(=O)O)cc(S(=O)(=O)O)c23)cc1NC(=O)c1cccc(NC(=O)Nc2cccc(C(=O)Nc3cc(C(=O)Nc4ccc(S(=O)(=O)O)c5cc(S(=O)(=O)O)cc(S(=O)(=O)O)c45)ccc3C)c2)c1`, the Potency entry in [1], in assay [2], in assay [3], in [4] and in assay [13] was “inactive” throughout. Also, the Potency in [5] was 8.33 µM (active); in [10], 4.69 µM (active). In addition, the activity (max response) in assay [12] was -19.9% and 5.07%.
Consider `Cc1cnc(Nc2ccc(N3CCN(C)CC3)cc2)nc1Nc1cccc(S(=O)(=O)NC(C)(C)C)c1`, for which the Potency result in assay [1] is “inactive”. Further, the Potency in assay [2] is 103 nM (active); in [3], 206 nM (active); in assay [4], 13.2 µM (active); in [14], 14.8 µM (active); in assay [6] it was 11.8 µM (active); in [7] it was 16.6 µM (active). Also, the Potency was 7.43 µM (active) in [8]; 1.05 µM (active) in [9]; 0.935 µM (active) in [10]; 1.32 µM (active) in assay [11]; 12.6 µM (active) in [12]; 10 µM (active) in assay [13].
In the case of `NS(=O)(=O)c1cc(Cl)c(Cl)c(S(N)(=O)=O)c1`, the Potency result in [1], in assay [2], in assay [3], in [4], in [5] and in assay [14] was “inactive” in each case. Moreover, the Potency result in assay [7], in assay [8] and in [13] was “inactive” in each case. The activity (max response) in assay [12] was -6.34%.
Consider `Oc1c(Cl)cc(Cl)c2cccnc12`, for which the Potency entry in assay [1], in [4] and in assay [14] was “inactive” in each case. In addition, the Potency in assay [2] was 5250 nM (active); in [3], 8330 nM (active); in assay [9] it was 16.6 µM (active); in assay [10], 18.7 µM (active); in assay [11] it was 18.7 µM (active); in assay [12], 3.55 µM (active). Besides, the Potency in assay [13] is 7.94 µM (active).
As to `O=C(NC(Cc1cc(=O)[nH]c2ccccc12)C(=O)O)c1ccc(Cl)cc1` (centres undefined), the Potency result in [1], in assay [2], in assay [3], in assay [4], in assay [5] and in [6] was “inactive” in each case. The Potency result in assay [8], in assay [10], in [11] and in assay [13] was “inactive” each time.
As for `Cc1cn([C@@H]2C[C@@H](O)[C@H](CO)O2)c(=O)[nH]c1=O`, the Potency result in assay [1], in assay [2], in assay [3], in [4] and in assay [13] was “inactive” each time. The Potency in assay [6] is 23.5 µM (active). For the same compound, the activity (max response) in [12] is -17.5%.
On to `CN(C)CC(=O)N1CCC(c2ccc(NC(=O)c3ncc(C#N)[nH]3)c(C3=CCCCC3)c2)CC1`, for which the Potency result in [1], in [5], in assay [14], in assay [6] and in assay [7] was “inactive” in each case. Also, the Potency was 73.1 nM (active) and 74.2 nM (active) in [2]; 41.1 nM (active) and 148 nM (active) in assay [3].
For the compound `CCCC(CCC)C(=O)O`, the Potency entry in assay [1], in [2], in assay [3], in assay [4], in assay [6] and in assay [7] was “inactive” each time. Moreover, the Potency entry in assay [9], in assay [10], in [11] and in [13] was “inactive” each time. The activity (max response) in assay [12] was 6.17% and -13.6%.
In the case of `Cn1ccc2cc3c(cc21)CCN3C(=O)Nc1cccnc1`, the Potency result in assay [1], in [2], in assay [3], in assay [4], in assay [5] and in assay [14] was “inactive” each time. Also, in assay [13], the Potency result is “inactive”. Besides, in [12], the activity (max response) was -12.5% and 11.5%.
For `Cn1c(NCCN(CCO)CCCc2ccc([N+](=O)[O-])cc2)cc(=O)n(C)c1=O`, the Potency result in assay [1], in assay [2], in assay [3], in assay [4] and in [13] was “inactive” throughout. In addition, the activity (max response) in assay [12] was 5.91% and 4.46%.
Turning to `CCN[C@H]1C[C@H](C)S(=O)(=O)c2sc(S(N)(=O)=O)cc21`, the Potency result in assay [1], in assay [2], in assay [3], in [4], in assay [14] and in [6] was “inactive” in each case. For the same compound, the Potency entry in assay [7], in assay [8], in [9], in [10], in [11] and in [13] was “inactive” each time.
Turning to `C#CCN[C@@H]1CCc2ccccc21`, the Potency entry in assay [1], in assay [2], in assay [3], in assay [4], in assay [5] and in assay [6] was “inactive” each time. In addition, the Potency entry in [7], in assay [8], in assay [9], in [11] and in [13] was “inactive” each time. In addition, the activity (max response) in assay [12] was 3.89% and -12.7%.
As for `CC[N+](CC)(CC)CCOc1cccc(OCC[N+](CC)(CC)CC)c1OCC[N+](CC)(CC)CC`, the Potency result in [1], in [2], in assay [3], in assay [4], in assay [5] and in [7] was “inactive” in each case. Further, the Potency entry in assay [8], in [9], in assay [10], in assay [11] and in [13] was “inactive” in each case. The activity (max response) in assay [12] is 11.3% and -11.4%.
